Inconclusive results are not listed. Where a call stands in place of a potency, no number is given. Activity calls are given as the source filed them. The call rests on the fitted dose curve; in most records, active means well fitted cell-killing curve with a large enough effect; inconclusive means small, poorly fitted or top-dose-only effect; inactive means flat fitted curve, though single readings scatter.
Assay: Cell Viability - LYMP1-002 - Assay at 40 hr (AID 994); further: nearly all actives have a fitted effect of over 60% in size
Settings: LYMP1-002 lymphoblastoid cell viability; series mostly up to 92.2 µM
Source text: NIH Chemical Genomics Center [NCGC]
NIH Molecular Libraries Screening Centers Network [MLSCN]
National Institutes of Environmental Health Sciences [NIEHS]
National Toxicology Program [NTP]
We have developed a 1536-well cell-based assay for quantitative high throughput screening (qHTS) against a number of cell lines to determine in vitro cytotoxicity of small molecules. This particular assay uses a human lymphoblastoid cell line (LYMP1-002) purchased from Coriell Institute for Medical Research.
NCGC Assay Protocol Summary:
The CellTiter-Glo luminescent cell viability assay (Promega) is a homogeneous method to measure the number of viable cells in culture. The end point readout of this assay is based on quantitation of intracellular ATP, an indicator of metabolic activity, using the luciferase reaction. Luciferase catalyzes the oxidation of beetle Luciferin to oxyluciferin and light in the presence of ATP. The luminescent signal is proportional to amount of ATP present.
Using the CellTiter-Glo luminescent cell viability assay, the amount of cellular ATP was measured in the lymphoblastoid cell line with complete culture medium following compound treatment for 40 hours. The assay was performed in opaque white Kalypsys 1536-well plates. In the screen, tetraoctylammonium bromide was used as positive control. Library compounds were measured for their ability to cause acute toxicity in the cell line, as reflected by a decrease in intracellular ATP levels, in a concentration-dependent manner. […] AC50 values were determined from concentration-response data modeled with the standard Hill equation.
qHTS protocol for CellTiter Glo lymphoblastoid cellular assay
[Step] [Parameter] [Value] [Description]
1. Reagent; 5 uL; 2500 lymphoblastoid cells/well
2. Time; 5 hr; 37 C incubation
4. Controls; 23 nL; Tetraoctylammonium bromide 6.4pM to 92 uM
5. Time; 40 hr; 37 C incubation
6. Reagent; 5 uL; CellTiter Glo reagent
7. Time; 30 min; Room Temperature
8. Detection; Luminescence; Viewlux plate reader
Keywords: cell viability, cytotoxicity, lymphoblastoid cell line, luminescence, NTPHTS, NTPHTS_NCGC, NIEHS, DSSTox, MLSMR, MLSCN, NIH Roadmap, qHTS, NCGC
Potency means the concentration at half of the fitted maximal effect.

Compound | Potency
Nc1ccc(Cl)cc1N | inactive
CN(C)[C@@H]1C(=O)C(C(N)=O)=C(O)[C@@]2(O)C(=O)C3=C(O)c4c(O)cccc4[C@@](C)(O)[C@H]3[C@H](O)[C@@H]12 | inactive
Nc1ccc(Cl)cc1 | inactive
CC(=O)[O][Hg][c]1ccccc1 | 3.98 µM (active)
COC(C)(C)CCCC(C)C/C=C/C(C)=C/C(=O)OC(C)C (stereo unspecified) | inactive
CCCCOC(=O)c1ccccc1C(=O)OCc1ccccc1 | inactive
O=C(O)COc1ccccc1 | inactive
O=C(O)C(Cl)Cl | inactive
COc1ccc(C(c2ccc(OC)cc2)C(Cl)(Cl)Cl)cc1 | inactive
Nc1ccc([N+](=O)[O-])cc1 | inactive
O=S(=O)(c1ccc(Cl)cc1)c1ccc(Cl)cc1 | inactive
O=[N+]([O-])c1c(Cl)c(Cl)cc(Cl)c1Cl | inactive
Nc1ccc(Sc2ccc(N)cc2)cc1 | inactive
OCCCBr | inactive
C=CC(=O)NCNC(=O)C=C | inactive
c1cc2ccc3cccc4ccc(c1)c2c34 | inactive
CCCCC(CC)COC(=O)c1ccccc1C(=O)OCC(CC)CCCC (stereo unspecified) | inactive
O=[N+]([O-])c1cc([N+](=O)[O-])c2ccccc2c1 | inactive
C1CCC(NC2CCCCC2)CC1 | inactive
CN(C)NC(=O)CCC(=O)O | inactive
CCOCCOC(C)=O | inactive
CCCCCCCCc1ccc(O)cc1 | inactive
CCOP(=O)(NC(C)C)Oc1ccc(SC)c(C)c1 (stereo unspecified) | inactive
Cc1cc(O)ccc1Cl | inactive
CC(C)(O)C(=O)Nc1ccc([N+](=O)[O-])c(C(F)(F)F)c1 | inactive
O=[N+]([O-])c1c2ccccc2cc2ccccc12 | inactive

From PubChem BioAssay (NCATS)
